Potency and affinity values are given separately. Active and inactive are the calls of the source.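 Rule for the calls: active = fitted half-maximal dose no more than twice the top valid tested dose, for compounds that lower signal; inconclusive = fit invalid, or curve flat with activity between -70 and -30; inactive = potency past limit, curve flat within ±30, or signal increasing.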
biological target: NAD-dependent protein deacylase sirtuin-5, mitochondrial (Homo sapiens) (UniProt Q9NXA8); assay: SIRT5 deacylase inhibitors, dose response, biochemical, fluorescence imaging, cherry-pick, set 6 (AID 720597); settings: Purified SirT5, succinyl-peptide-AMC/trypsin fluorescence; series mostly up to 15 µM;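 note: lower AMC signal can also come from blocking the trypsin step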
Sequence (Q9NXA8 whole entry, looked up): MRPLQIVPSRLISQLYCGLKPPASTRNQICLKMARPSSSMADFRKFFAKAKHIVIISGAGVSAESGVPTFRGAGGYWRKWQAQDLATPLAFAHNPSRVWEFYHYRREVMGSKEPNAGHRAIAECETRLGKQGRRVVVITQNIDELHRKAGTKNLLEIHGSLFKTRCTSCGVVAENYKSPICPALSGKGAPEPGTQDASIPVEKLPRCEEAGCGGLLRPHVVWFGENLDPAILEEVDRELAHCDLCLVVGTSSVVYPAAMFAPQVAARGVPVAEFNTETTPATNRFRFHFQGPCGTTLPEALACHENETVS

outcome, inactive:
O=C(Nc1ccccc1)N1C[C@@H]2[C@H](c3ccccc31)[C@@H](CO)N2CC1CCCC1
Cc1ccc(-c2cnc3c(c2)C(=O)N([C@H](C)CO)C[C@H](C)[C@@H](CN(C)Cc2ccccc2F)O3)cc1
COc1ccc(S(=O)(=O)Nc2ccc3c(c2)C(=O)N([C@H](C)CO)C[C@@H](C)[C@@H](CN(C)Cc2ccc(Oc4ccccc4)cc2)O3)cc1
C[C@H](CO)N1C[C@H](C)[C@H](CN(C)C(=O)Nc2ccc(C(F)(F)F)cc2)OCCCC[C@H](C)Oc2ccc(NS(=O)(=O)c3ccc(Cl)cc3)cc2C1=O
Cc1ccc(S(=O)(=O)N(C)C[C@@H]2OCc3ccccc3-c3c(n(C)c4ccccc34)C(=O)N([C@H](C)CO)C[C@@H]2C)cc1
COc1ccccc1S(=O)(=O)N(C)C[C@@H]1Oc2cc(C#CCC3CCCC3)ccc2S(=O)(=O)N([C@H](C)CO)C[C@H]1C
COc1ccc(C#Cc2ccc([C@@H]3[C@H](CO)N4C(=O)CN(C(=O)c5cccnc5)C[C@@H]34)cc2)cc1
C[C@H](CO)N1C[C@H](C)[C@H](CN(C)S(=O)(=O)c2ccc(F)cc2)Oc2cc(C#Cc3ccc(F)cc3)ccc2S1(=O)=O
C[C@H](CO)N1C[C@H](C)[C@@H](CN(C)S(=O)(=O)c2ccccc2)Oc2c(cccc2N(C)C)C1=O
COc1cccc(S(=O)(=O)N(C)C[C@@H]2Oc3cc(C4=CCCCC4)ccc3S(=O)(=O)N([C@@H](C)CO)C[C@H]2C)c1
C[C@@H]1CN([C@H](C)CO)S(=O)(=O)c2ccc(/C=C/c3ccccc3)cc2O[C@@H]1CN(C)C(=O)NC1CCCC1
COc1ccc(S(=O)(=O)Nc2ccc3c(c2)C(=O)N([C@@H](C)CO)C[C@H](C)[C@H](CN(C)Cc2ccc(Oc4ccccc4)cc2)O3)cc1
COc1ccc(NC(=O)N(C)C[C@@H]2Oc3cc(C#CCC(C)C)ccc3S(=O)(=O)N([C@@H](C)CO)C[C@@H]2C)cc1
C[C@H](CO)N1C[C@H](C)[C@@H](CN(C)Cc2ccc(C(F)(F)F)cc2)Oc2ccc(NS(=O)(=O)c3ccc(F)cc3)cc2CC1=O
Cc1noc(C)c1S(=O)(=O)Nc1ccc2c(c1)C(=O)N([C@H](C)CO)C[C@H](C)[C@@H](CN(C)Cc1ccc(C(F)(F)F)cc1)OCCCC[C@H](C)O2
O=S(=O)(NC[C@@H]1CC[C@H]2[C@H](CN2Cc2cccc(-c3ccccn3)c2)O1)c1ccccc1
COc1ccc(S(=O)(=O)N(C)C[C@@H]2OCCCC[C@@H](C)Oc3ccc(NS(=O)(=O)c4ccc(F)cc4)cc3C(=O)N([C@@H](C)CO)C[C@@H]2C)cc1
C[C@@H]1CN([C@@H](C)CO)S(=O)(=O)c2ccc(-c3cccc(F)c3)cc2O[C@@H]1CN(C)S(=O)(=O)c1ccc(F)cc1
COc1ccc(S(=O)(=O)Nc2ccc3c(c2)C(=O)N([C@@H](C)CO)C[C@@H](C)[C@H](CN(C)Cc2ccc(C(F)(F)F)cc2)OCCCC[C@H](C)O3)cc1
C[C@@H]1CN([C@H](C)CO)C(=O)c2cc(NS(=O)(=O)c3ccc(Cl)cc3)ccc2O[C@@H](C)CCCCO[C@@H]1CN(C)Cc1ccccc1
C[C@H]1CN([C@@H](C)CO)C(=O)c2cc(NC(=O)C3CCCCC3)ccc2O[C@@H]1CN(C)CC1CC1
C[C@@H]1CN([C@H](C)CO)S(=O)(=O)c2ccc(C#Cc3ccc(F)cc3)cc2O[C@H]1CN(C)S(=O)(=O)c1ccc(F)cc1
COc1cccc(NC(=O)N2CC(=O)N3[C@H](CO)[C@H](c4ccc(C#CCC5CCCC5)cc4)[C@@H]3C2)c1
C[C@@H]1CN([C@H](C)CO)C(=O)c2c(c3ccccc3n2C)-c2ccccc2CO[C@@H]1CN(C)S(=O)(=O)c1ccc(Cl)cc1
C[C@@H]1CN([C@H](C)CO)C(=O)c2cccc(NC(=O)Nc3ccc(C(F)(F)F)cc3)c2O[C@H]1CN(C)C(=O)Nc1cccc2ccccc12
COc1ccc(CN(C)C[C@H]2Oc3c(NC(=O)Nc4ccc(F)cc4)cccc3C(=O)N([C@@H](C)CO)C[C@@H]2C)cc1
CCCC#Cc1ccc2c(c1)O[C@@H](CN(C)CC1CCOCC1)[C@H](C)CN([C@H](C)CO)S2(=O)=O
Cc1ccc(S(=O)(=O)N(C)C[C@@H]2OCCCC[C@H](C)Oc3ccc(NS(=O)(=O)c4ccc(F)cc4)cc3C(=O)N([C@@H](C)CO)C[C@H]2C)cc1
COc1ccc(S(=O)(=O)Nc2ccc3c(c2)C(=O)N([C@H](C)CO)C[C@H](C)[C@@H](CN(C)Cc2ccc(C(F)(F)F)cc2)OCCCC[C@H](C)O3)cc1
Cc1ccc(S(=O)(=O)N(C)C[C@H]2Oc3ccc(NC(=O)Nc4cccc5ccccc45)cc3CC(=O)N([C@@H](C)CO)C[C@H]2C)cc1
COc1ccc(NC(=O)N(C)C[C@H]2Oc3ccc(NS(=O)(=O)c4ccc(F)cc4)cc3C(=O)N([C@H](C)CO)C[C@H]2C)cc1
COc1ccc(NC(=O)Nc2ccc3c(c2)C(=O)N([C@@H](C)CO)C[C@H](C)[C@H](CN(C)Cc2ccc(Cl)c(Cl)c2)O3)cc1
Cc1ccc(S(=O)(=O)N(C)C[C@H]2OCCCC[C@H](C)Oc3ccc(NS(=O)(=O)c4ccc(F)cc4)cc3C(=O)N([C@H](C)CO)C[C@H]2C)cc1
C[C@H]1CN([C@@H](C)CO)S(=O)(=O)c2ccc(C#Cc3cccc(F)c3)cc2O[C@@H]1CN(C)S(=O)(=O)c1ccccc1F
Cc1ccc(S(=O)(=O)Nc2ccc3c(c2)C(=O)N([C@@H](C)CO)C[C@H](C)[C@@H](CN(C)S(=O)(=O)c2ccccc2)OCCCC[C@@H](C)O3)cc1
COc1ccc(C#Cc2ccc([C@@H]3[C@H]4CN(C(=O)c5cccnc5)CC(=O)N4[C@H]3CO)cc2)cc1
C[C@H]1CN([C@@H](C)CO)S(=O)(=O)c2ccc(C#Cc3cccc(F)c3)cc2O[C@H]1CN(C)S(=O)(=O)c1ccccc1F
COc1cccc(CN(C)C[C@@H]2OCc3ccccc3-c3c(n(C)c4ccccc34)C(=O)N([C@H](C)CO)C[C@H]2C)c1
CO[C@@H]1CC[C@@H]2CCN(C)C(=O)[C@@H](C)[C@H](OC)CN(C)C(=O)c3cc(C#N)ccc3OC[C@@H]1O2
COc1ccc(S(=O)(=O)Nc2ccc3c(c2)C(=O)N([C@@H](C)CO)C[C@@H](C)[C@@H](CN(C)Cc2ccc(C(F)(F)F)cc2)OCCCC[C@H](C)O3)cc1
